In all, about 68,000 sequences were measured (“fluorescence intensity (a.u.)”: median about 9,100, highest 2% from about 16,000 on). The list comes from a sample in which the highest values are over-represented; it also holds similar and randomly drawn sequences.

Chain of OsWRKY34 (Q0JBA9 entry or part of it): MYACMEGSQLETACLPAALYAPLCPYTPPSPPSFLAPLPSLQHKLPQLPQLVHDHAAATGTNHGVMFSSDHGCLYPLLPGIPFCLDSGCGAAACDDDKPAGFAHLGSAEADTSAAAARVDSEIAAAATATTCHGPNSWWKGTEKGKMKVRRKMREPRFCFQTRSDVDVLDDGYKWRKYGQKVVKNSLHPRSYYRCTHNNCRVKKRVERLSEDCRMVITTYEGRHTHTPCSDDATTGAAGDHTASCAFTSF

The assay has as its target OsWRKY34 (Oryza sativa, UniProt Q0JBA9 1-250). Kind of assay: protein-binding microarray (RPBM); PBS, 2% BSA, 51.3 ng/ul salmon testes DNA, 50 uM zinc acetate, 200 nM TF, 25 C, 1 h; high values mean tight binding. Particulars: protein: recombinant; tags: N-terminal polyhistidine and DsRed monomer fusion (pET32a); label: CyDye5-dUTP incorporated in the synthesized complementary strand; 3' TTTTT single-stranded linker to array surface; dsDNA, one strand shown. In a few lines: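 A custom Agilent array was converted to double-stranded form by primer extension with Cy5-dUTP and blocked with 2% BSA. Protein at 200 nM in PBS with 2% BSA, salmon testes DNA and 50 µM zinc acetate was applied for 1 h at 25 °C, followed by washing. The proteins were polyhistidine–DsRed N-terminal fusions of transcription factors, expressed in E. coli BL21-CodonPlus and Ni–NTA-purified. The binding signal is per-feature fluorescence intensity (arbitrary units) from an Axon 4000B scanner.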
Turning to “TCGCCGTTCGCTGGTATATGCCGTTGTCTTGGAATCATCTCGGAGTCACCTAGTGCAG”, the binding signal was 11100 fluorescence intensity (a.u.).

For the sequence “GGCTGGGTGTTACAACTTTGTCCAAAACATCAATAATTATCGGAGTCACCTAGTGCAG”, the binding signal is 8610 fluorescence intensity (a.u.).

Regarding “CAGTTAGGGGTGGGCATTCGGTCAGACCGAAAAATTCGGTCGGAGTCACCTAGTGCAG”, the binding signal was 15500 fluorescence intensity (a.u.).

With “GTTTGACACCGTTGACTTTTTTAAATATGTTTGACCGTTTCGGAGTCACCTAGTGCAG”, the binding signal was 25000 fluorescence intensity (a.u.).

Take “CTCCTCCCAACTTTCCCCTTTGCTACAGTAGCTCCTTCTTCGGAGTCACCTAGTGCAG”: the binding signal is 8100 fluorescence intensity (a.u.).

Consider “GCGATGGGAGGTGGGCGACGCGAGGGAGAGGGGAGAGGGGCGGAGTCACCTAGTGCAG”, for which the binding signal was 18500 fluorescence intensity (a.u.).

On to “CCTCATGATGATGCCGAACGTCTCGACATTGACCGCGCCCCGGAGTCACCTAGTGCAG”, for which the binding signal was 9370 fluorescence intensity (a.u.).

Consider “CGCTCCACATAGGCTAGGCCCATGTCCCTTAGAGGATCCTCGGAGTCACCTAGTGCAG”, for which the binding signal was 8380 fluorescence intensity (a.u.).

As to “TCTCCTCACCGGCCCCTCTTCCCCTTCGATTCTGGCGGCTCGGAGTCACCTAGTGCAG”, the binding signal is 8880 fluorescence intensity (a.u.).

Turning to “TCTCTTCTTCTTCTCCAACTTCTTTTTTCTCTTCTTCTTCCGGAGTCACCTAGTGCAG”, the binding signal is 9680 fluorescence intensity (a.u.).

As to “ACTTTCTTTTTGGGCCTGAAACCACGACGGCCCTTTGTTCCGGAGTCACCTAGTGCAG”, the binding signal was 8760 fluorescence intensity (a.u.).

For “ACGGCCTAGTTTTGGTTGAAGTTTTTGGTAGGGGTTAGTTCGGAGTCACCTAGTGCAG”, the binding signal was 12300 fluorescence intensity (a.u.).

As to “GAGAGAGGAAGAACAGTACGTGTCTAGGGGCATTTTGGTACGGAGTCACCTAGTGCAG”, the binding signal was 9700 fluorescence intensity (a.u.).

Consider “TTTTTATTCCACCGCTTTGTCGTTCTCGCAATCTCGCTGTCGGAGTCACCTAGTGCAG”, for which the binding signal was 17700 fluorescence intensity (a.u.).

“TCCACCTCCTAGCGAAATGCATGGTTGGCCAAACAACACACGGAGTCACCTAGTGCAG”: the binding signal is 8300 fluorescence intensity (a.u.).

As for “AAGAAGGGGAAGGGAGTTTCTATGGTTCTTGCTGGTGCCGCGGAGTCACCTAGTGCAG”, the binding signal is 8750 fluorescence intensity (a.u.).

Regarding “AGGAGAGAAAGGAAGGTGGTGTGGGTGGTTGGTGGTGGTGCGGAGTCACCTAGTGCAG”, the binding signal was 10300 fluorescence intensity (a.u.).

In the case of “ATTATTAATAAAACTCATTCTATAACTCTGGACTAATTCGCGGAGTCACCTAGTGCAG”, the binding signal was 8200 fluorescence intensity (a.u.).

As for “CTCCCGAGGAAGATGACGAGGAGTCAGTCAACAGTTGACTCGGAGTCACCTAGTGCAG”, the binding signal is 8130 fluorescence intensity (a.u.).

As to “AAACAGACCCTTAATATGCTATATTTGTCTCCAATAAAACCGGAGTCACCTAGTGCAG”, the binding signal is 8480 fluorescence intensity (a.u.).

On to “ATATGTTTAAAAAAGTCAACGGCGTCAAACATTTAGGGATCGGAGTCACCTAGTGCAG”, for which the binding signal was 18600 fluorescence intensity (a.u.).

Turning to “GGGATGGATGGAGGCGGCGGTGCTGAGGTGGTGGGACTGTCGGAGTCACCTAGTGCAG”, the binding signal is 8460 fluorescence intensity (a.u.).

Take “CGGCAGTGTTCTTTTTTTTTTACACGCGTTTTTTTTTACACGGAGTCACCTAGTGCAG”: the binding signal is 10800 fluorescence intensity (a.u.).

Regarding “CTCTCTCTGTTTCGGCCTCTCATACTCACTCCTCGGCTTCCGGAGTCACCTAGTGCAG”, the binding signal was 11100 fluorescence intensity (a.u.).

As for “GATCTCATCCCGTCCCGTCATCTGCTTCCTCTCTCGGAACCGGAGTCACCTAGTGCAG”, the binding signal is 16900 fluorescence intensity (a.u.).

Regarding “GTTTTGATTGGCATATGGTCCCTCCAATCCGTGTAATTGTCGGAGTCACCTAGTGCAG”, the binding signal is 8320 fluorescence intensity (a.u.).

For the sequence “TCGCTTTTTACTTTTTATTTTTTTACACATCCGACTCAAACGGAGTCACCTAGTGCAG”, the binding signal is 8260 fluorescence intensity (a.u.).

With “TCTCTTTCTTTCCTTAACTCTCTTTCTCTACTCTCCACTCCGGAGTCACCTAGTGCAG”, the binding signal is 9580 fluorescence intensity (a.u.).

Consider “ATTTTTTAAGTGTACGTTGTTGTTGACTTTTTTTATTAACCGGAGTCACCTAGTGCAG”, for which the binding signal was 14400 fluorescence intensity (a.u.).

Take “CGAACGGTTTAACATATTTAAAAAAGTCAACGGCGTCAAACGGAGTCACCTAGTGCAG”: the binding signal was 8310 fluorescence intensity (a.u.).

Take “CTACTGCTTTCTTTCTTTCTCTATTGCAGTCTACCTCCTACGGAGTCACCTAGTGCAG”: the binding signal is 11400 fluorescence intensity (a.u.).

In the case of “TGGGGATGGGGAATTGACCTGGGTAGGGGTGGTAATTGGGCGGAGTCACCTAGTGCAG”, the binding signal is 16000 fluorescence intensity (a.u.).

On to “ATATTTGGTTTTTTTTCGTACTTTTTTTCGCCCGGTTTTTCGGAGTCACCTAGTGCAG”, for which the binding signal is 20800 fluorescence intensity (a.u.).

As to “TGAATTTGTGGTTTTTTTTGGGGAGGGTTTTTTTTTTCTTCGGAGTCACCTAGTGCAG”, the binding signal was 34600 fluorescence intensity (a.u.).

Take “GACACCACATAAAGACACCCATCCCCGTGATCAACTACCTCGGAGTCACCTAGTGCAG”: the binding signal is 8320 fluorescence intensity (a.u.).

In the case of “TATTCACGGCTGCACTTATTTTGGGACGGAGGTAGTATTTCGGAGTCACCTAGTGCAG”, the binding signal is 8070 fluorescence intensity (a.u.).

Regarding “GTTGGTGGTGGTGGTGGAGGAGGCGGTGGTGGGATCGATGCGGAGTCACCTAGTGCAG”, the binding signal is 23900 fluorescence intensity (a.u.).

In the case of “GTTTTACATTTGTCCTAAATCAAACATATCTATCTTTGACCGGAGTCACCTAGTGCAG”, the binding signal is 8180 fluorescence intensity (a.u.).

Consider “GCTTCTTCCGTTGCAATTCCATTCTCCTCTCTCTCCTGCTCGGAGTCACCTAGTGCAG”, for which the binding signal was 11400 fluorescence intensity (a.u.).

With “CGGACCCCATACACCTCCGCCCGATTCCCGACGCAAATCCCGGAGTCACCTAGTGCAG”, the binding signal is 9260 fluorescence intensity (a.u.).

In the case of “GTCTCCGCGCGCGCTCTCTCTTTCGTTCACTCTCGCTTTCCGGAGTCACCTAGTGCAG”, the binding signal was 14500 fluorescence intensity (a.u.).

Consider “AAAAAAGTCAACCCATGTACACCGTCCGATCTCCATCCGACGGAGTCACCTAGTGCAG”, for which the binding signal is 8110 fluorescence intensity (a.u.).

Consider “CACCAGCATCCTCGCACGGTCGCGACCCCTCCCGCACCTCCGGAGTCACCTAGTGCAG”, for which the binding signal is 8200 fluorescence intensity (a.u.).

In the case of “TGTTTGGTTGGGATACATGGGAATTTTGGTAGGATGGGGACGGAGTCACCTAGTGCAG”, the binding signal was 12700 fluorescence intensity (a.u.).

Turning to “ATCACCTTCACGTTCCGAGATGTGGCACGAATCCCGAGGACGGAGTCACCTAGTGCAG”, the binding signal is 8070 fluorescence intensity (a.u.).

As to “CTACTATCATATTTTTTAATAGATGACTCCGTTGACTTTTCGGAGTCACCTAGTGCAG”, the binding signal was 16800 fluorescence intensity (a.u.).

The record behind these values is PMC7819943, “Rice protein-binding microarrays: a tool to detect cis-acting elements near promoter regions in rice”.
